Tests used:
Assay in all cases: log2 ratio of Biotin-Ahx-Ub-VS probe labelling (fragment/DMSO); higher = less target engagement (more negative = stronger competition), active = hit call of the paper (q ≤ 0.05, log2 ratio ≤ -1)
Conditions in all cases: compound concentration: 200 uM; treatment time: 3 h
[1] = target: T1, USP42 (UniProt Q9H9J4)
T1 sequence (whole entry): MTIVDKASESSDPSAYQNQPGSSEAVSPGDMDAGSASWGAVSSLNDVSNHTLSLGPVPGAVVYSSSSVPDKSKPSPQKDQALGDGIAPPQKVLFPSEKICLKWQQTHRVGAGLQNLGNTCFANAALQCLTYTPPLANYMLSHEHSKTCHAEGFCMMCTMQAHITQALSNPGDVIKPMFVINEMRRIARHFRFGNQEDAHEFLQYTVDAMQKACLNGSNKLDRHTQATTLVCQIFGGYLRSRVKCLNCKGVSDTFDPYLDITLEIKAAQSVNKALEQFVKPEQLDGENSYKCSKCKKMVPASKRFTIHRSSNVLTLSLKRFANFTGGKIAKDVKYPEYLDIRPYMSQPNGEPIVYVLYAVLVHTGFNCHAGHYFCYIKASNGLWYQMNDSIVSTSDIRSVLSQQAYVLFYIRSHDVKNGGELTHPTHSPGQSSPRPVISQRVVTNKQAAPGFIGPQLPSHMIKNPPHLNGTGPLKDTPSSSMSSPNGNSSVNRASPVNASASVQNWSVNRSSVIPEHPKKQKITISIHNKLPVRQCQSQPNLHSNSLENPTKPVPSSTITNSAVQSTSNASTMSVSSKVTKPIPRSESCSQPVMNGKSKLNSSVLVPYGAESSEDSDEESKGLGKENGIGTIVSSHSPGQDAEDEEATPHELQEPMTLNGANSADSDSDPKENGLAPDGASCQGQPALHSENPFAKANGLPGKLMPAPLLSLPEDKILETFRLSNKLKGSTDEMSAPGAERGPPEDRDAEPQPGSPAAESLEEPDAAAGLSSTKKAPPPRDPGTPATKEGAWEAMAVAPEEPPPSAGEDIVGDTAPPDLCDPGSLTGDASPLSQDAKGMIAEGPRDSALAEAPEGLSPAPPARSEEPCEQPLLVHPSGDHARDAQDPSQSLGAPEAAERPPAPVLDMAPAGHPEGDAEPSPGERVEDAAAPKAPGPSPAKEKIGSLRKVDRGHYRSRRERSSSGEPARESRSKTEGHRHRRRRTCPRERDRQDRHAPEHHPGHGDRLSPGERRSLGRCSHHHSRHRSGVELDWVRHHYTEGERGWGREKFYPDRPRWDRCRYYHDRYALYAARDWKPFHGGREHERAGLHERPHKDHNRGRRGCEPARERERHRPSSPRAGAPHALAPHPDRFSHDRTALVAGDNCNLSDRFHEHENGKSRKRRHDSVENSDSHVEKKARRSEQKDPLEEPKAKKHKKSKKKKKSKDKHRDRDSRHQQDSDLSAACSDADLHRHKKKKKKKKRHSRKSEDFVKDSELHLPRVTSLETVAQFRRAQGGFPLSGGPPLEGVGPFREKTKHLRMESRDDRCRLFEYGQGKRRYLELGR
How it was run: (§1)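 HEK293T lysate (495 µg per sample, in Tris/CHAPS/IGEPAL buffer with protease inhibitors) was treated in triplicate with fragment at 200 µM or with DMSO for 3 h. It was then treated with Biotin-Ahx-Ub-VS (0.5 µM final) for 1 h. Labelled DUBs were NeutrAvidin-enriched, digested with LysC and trypsin, and run by diaPASEF LC-MS/MS. Spectronaut label-free quantities were global-median-normalised. Values are average log2 ratios fragment/DMSO by unpaired t-test, using proteins with ≥2 unique peptides.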

[2] = target: USP46 (UniProt P62068)
Chain of USP46 (P62068 whole entry): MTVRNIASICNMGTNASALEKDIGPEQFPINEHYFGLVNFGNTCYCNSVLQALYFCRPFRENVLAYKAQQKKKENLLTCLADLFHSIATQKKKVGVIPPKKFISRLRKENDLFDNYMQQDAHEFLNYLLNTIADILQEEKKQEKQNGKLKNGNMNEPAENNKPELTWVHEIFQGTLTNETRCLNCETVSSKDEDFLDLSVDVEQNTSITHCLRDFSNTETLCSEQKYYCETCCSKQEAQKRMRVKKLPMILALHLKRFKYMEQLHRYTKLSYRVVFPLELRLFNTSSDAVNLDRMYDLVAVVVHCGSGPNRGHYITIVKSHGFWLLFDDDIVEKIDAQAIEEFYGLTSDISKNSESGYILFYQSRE
How it was run: as §1

[3] = target: T2, USP47 (UniProt Q96K76)
T2 sequence (whole entry): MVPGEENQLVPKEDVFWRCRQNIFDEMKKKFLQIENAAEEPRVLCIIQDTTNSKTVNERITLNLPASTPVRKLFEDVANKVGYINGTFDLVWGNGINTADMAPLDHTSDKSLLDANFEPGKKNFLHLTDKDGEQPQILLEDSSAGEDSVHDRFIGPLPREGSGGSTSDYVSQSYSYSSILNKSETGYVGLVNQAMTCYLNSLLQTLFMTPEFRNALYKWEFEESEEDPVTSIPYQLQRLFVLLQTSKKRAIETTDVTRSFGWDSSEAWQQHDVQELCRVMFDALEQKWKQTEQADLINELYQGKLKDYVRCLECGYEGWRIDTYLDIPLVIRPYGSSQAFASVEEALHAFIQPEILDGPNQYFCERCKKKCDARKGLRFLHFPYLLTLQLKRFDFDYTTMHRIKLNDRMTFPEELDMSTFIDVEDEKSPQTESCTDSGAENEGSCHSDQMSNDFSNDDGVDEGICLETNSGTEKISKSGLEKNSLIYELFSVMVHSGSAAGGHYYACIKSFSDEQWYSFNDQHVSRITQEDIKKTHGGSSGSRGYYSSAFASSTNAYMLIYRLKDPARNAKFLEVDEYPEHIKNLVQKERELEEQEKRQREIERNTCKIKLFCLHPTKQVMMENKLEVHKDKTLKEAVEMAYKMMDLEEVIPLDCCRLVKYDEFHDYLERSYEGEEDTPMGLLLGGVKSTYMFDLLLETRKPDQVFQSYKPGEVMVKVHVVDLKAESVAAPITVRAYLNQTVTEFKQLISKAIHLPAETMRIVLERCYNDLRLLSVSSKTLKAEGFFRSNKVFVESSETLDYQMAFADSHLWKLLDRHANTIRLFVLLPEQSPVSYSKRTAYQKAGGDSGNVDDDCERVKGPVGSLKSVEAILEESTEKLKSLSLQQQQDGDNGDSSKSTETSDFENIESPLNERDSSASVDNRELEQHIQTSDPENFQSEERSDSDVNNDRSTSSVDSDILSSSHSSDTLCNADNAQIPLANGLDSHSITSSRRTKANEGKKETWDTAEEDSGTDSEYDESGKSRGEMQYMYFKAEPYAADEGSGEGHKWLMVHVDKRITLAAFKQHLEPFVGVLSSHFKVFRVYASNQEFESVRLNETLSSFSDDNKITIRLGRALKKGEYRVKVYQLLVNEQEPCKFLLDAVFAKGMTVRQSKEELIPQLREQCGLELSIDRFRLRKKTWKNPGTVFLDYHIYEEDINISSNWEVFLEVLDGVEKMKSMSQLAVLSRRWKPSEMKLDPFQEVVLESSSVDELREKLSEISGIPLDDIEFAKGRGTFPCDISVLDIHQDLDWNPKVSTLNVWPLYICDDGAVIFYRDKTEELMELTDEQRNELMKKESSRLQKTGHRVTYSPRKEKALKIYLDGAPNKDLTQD
How it was run: as §1

[4] = target: T3, USP48 (UniProt Q86UV5)
T3 sequence (whole entry): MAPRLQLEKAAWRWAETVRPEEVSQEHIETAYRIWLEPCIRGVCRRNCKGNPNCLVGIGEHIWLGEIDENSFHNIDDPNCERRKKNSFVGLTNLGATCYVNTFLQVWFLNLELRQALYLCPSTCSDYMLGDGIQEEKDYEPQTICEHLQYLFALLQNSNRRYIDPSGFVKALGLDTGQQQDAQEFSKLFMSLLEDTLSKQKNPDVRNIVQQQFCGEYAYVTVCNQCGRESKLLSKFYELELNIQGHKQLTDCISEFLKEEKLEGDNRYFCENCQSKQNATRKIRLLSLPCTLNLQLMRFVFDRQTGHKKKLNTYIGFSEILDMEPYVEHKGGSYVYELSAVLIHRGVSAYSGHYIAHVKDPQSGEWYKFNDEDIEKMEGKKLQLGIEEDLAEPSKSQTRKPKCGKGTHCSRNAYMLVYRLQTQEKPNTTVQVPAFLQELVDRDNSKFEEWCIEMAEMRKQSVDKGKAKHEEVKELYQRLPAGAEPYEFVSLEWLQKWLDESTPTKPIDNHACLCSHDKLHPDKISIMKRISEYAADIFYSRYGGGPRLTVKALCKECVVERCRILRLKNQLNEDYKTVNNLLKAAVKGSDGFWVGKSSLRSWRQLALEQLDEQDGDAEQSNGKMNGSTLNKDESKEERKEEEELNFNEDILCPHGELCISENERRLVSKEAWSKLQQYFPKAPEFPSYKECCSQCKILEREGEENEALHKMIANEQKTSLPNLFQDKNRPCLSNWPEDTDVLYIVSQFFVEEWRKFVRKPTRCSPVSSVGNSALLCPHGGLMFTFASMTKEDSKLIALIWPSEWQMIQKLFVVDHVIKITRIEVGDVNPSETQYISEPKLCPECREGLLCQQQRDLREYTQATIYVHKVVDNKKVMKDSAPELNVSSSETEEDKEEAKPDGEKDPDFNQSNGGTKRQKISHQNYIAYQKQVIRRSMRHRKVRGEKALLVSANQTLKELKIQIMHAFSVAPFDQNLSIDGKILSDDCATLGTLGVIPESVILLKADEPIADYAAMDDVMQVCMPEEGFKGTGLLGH
How it was run: as §1

[5] = target: T4, USP5 (UniProt P45974)
T4 sequence (whole entry): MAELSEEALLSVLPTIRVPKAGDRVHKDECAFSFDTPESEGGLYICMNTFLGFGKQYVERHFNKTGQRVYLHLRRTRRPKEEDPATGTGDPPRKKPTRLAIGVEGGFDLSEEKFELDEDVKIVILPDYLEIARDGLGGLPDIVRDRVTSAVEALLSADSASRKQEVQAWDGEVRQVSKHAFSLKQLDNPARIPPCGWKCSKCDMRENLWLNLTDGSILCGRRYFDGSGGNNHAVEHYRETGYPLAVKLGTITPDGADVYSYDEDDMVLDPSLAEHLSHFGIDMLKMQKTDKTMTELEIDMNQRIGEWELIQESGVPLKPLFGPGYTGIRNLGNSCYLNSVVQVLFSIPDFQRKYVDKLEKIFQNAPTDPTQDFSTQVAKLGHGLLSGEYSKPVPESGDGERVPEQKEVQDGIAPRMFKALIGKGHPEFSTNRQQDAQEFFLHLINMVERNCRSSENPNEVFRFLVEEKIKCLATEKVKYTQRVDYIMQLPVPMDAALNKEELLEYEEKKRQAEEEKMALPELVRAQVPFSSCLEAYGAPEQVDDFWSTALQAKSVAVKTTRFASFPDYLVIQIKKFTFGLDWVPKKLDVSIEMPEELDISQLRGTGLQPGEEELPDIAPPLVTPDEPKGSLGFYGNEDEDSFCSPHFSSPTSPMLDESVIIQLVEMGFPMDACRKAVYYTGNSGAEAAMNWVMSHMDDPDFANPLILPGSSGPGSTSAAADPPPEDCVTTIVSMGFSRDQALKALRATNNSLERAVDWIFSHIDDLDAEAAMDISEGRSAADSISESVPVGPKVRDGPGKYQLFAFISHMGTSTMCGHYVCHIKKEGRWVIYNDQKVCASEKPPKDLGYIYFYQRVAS
How it was run: as §1

[6] = target: USP54 (UniProt Q70EL1)
Chain of USP54 (Q70EL1 whole entry): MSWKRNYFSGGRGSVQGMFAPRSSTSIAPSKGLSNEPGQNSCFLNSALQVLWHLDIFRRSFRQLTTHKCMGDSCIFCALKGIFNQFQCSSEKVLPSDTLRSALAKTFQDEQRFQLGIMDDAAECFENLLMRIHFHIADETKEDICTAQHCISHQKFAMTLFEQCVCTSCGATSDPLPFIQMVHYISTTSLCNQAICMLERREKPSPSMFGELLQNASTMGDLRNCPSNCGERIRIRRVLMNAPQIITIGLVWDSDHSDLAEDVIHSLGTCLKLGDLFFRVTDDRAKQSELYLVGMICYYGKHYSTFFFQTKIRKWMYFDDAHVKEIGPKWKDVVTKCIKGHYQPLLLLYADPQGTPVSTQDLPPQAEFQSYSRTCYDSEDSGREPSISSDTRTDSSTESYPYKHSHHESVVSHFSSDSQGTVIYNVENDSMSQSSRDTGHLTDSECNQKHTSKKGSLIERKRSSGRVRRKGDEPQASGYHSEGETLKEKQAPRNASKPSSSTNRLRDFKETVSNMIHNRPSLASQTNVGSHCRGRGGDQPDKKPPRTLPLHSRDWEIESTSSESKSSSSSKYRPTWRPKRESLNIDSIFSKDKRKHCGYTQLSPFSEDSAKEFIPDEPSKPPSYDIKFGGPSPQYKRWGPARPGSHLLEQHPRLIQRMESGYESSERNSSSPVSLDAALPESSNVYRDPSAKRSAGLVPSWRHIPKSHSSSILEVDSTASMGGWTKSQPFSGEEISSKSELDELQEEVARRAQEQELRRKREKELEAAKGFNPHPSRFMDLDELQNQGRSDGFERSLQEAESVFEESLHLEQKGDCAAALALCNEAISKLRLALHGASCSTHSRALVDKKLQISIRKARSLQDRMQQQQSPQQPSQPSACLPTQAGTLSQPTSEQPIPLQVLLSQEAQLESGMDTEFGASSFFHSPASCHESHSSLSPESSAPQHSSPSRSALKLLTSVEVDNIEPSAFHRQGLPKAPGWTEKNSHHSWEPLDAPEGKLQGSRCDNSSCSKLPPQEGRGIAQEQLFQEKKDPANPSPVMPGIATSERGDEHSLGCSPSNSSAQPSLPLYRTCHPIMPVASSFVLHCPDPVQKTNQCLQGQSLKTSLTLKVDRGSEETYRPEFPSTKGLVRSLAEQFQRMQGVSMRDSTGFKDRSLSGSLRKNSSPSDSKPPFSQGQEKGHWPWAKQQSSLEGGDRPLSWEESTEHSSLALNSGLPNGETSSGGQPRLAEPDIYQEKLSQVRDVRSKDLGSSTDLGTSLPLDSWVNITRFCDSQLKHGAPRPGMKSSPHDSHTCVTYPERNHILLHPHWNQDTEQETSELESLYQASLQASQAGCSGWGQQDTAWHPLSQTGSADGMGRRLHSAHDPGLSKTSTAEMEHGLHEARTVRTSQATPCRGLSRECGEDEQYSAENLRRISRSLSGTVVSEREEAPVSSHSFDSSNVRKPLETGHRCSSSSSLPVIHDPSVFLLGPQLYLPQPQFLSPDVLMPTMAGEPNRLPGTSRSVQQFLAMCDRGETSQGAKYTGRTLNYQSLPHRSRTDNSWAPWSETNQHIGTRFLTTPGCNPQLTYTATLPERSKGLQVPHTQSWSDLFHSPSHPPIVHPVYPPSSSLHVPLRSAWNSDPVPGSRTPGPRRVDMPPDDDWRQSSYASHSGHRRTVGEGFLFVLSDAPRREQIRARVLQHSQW
How it was run: as §1

[7] = target: USP7 (UniProt Q93009)
How it was run: as §1

[8] = target: T5, USP8 (UniProt P40818)
T5 sequence (whole entry): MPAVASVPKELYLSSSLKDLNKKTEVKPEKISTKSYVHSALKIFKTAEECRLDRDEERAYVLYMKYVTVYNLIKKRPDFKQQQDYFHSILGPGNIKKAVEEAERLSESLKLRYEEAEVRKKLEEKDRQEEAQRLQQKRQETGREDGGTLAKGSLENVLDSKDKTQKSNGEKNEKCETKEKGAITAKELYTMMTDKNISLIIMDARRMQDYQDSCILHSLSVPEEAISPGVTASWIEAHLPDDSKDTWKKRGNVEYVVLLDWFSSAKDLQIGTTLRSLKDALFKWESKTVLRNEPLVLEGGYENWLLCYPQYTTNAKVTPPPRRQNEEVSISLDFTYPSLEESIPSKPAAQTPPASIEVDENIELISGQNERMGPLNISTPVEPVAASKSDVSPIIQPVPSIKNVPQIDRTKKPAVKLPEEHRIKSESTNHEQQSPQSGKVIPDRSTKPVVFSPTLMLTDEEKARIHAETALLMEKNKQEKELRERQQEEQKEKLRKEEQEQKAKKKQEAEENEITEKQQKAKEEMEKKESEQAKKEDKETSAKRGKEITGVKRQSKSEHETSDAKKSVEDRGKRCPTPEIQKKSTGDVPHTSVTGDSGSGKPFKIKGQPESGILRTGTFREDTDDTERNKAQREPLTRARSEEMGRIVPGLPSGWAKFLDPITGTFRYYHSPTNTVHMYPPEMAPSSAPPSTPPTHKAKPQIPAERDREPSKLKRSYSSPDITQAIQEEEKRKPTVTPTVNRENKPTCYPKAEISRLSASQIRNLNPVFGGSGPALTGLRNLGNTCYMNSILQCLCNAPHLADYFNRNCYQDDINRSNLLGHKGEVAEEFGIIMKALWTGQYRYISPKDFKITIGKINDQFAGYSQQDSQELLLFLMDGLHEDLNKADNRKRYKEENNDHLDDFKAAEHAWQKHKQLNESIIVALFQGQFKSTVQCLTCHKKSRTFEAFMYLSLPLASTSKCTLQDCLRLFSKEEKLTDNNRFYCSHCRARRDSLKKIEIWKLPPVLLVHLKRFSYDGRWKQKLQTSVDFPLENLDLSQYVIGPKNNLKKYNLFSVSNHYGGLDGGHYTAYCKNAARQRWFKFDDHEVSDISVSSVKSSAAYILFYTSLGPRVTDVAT
How it was run: as §1

[9] = target: USP9X (UniProt Q93008)
Chain of USP9X (Q93008 whole entry): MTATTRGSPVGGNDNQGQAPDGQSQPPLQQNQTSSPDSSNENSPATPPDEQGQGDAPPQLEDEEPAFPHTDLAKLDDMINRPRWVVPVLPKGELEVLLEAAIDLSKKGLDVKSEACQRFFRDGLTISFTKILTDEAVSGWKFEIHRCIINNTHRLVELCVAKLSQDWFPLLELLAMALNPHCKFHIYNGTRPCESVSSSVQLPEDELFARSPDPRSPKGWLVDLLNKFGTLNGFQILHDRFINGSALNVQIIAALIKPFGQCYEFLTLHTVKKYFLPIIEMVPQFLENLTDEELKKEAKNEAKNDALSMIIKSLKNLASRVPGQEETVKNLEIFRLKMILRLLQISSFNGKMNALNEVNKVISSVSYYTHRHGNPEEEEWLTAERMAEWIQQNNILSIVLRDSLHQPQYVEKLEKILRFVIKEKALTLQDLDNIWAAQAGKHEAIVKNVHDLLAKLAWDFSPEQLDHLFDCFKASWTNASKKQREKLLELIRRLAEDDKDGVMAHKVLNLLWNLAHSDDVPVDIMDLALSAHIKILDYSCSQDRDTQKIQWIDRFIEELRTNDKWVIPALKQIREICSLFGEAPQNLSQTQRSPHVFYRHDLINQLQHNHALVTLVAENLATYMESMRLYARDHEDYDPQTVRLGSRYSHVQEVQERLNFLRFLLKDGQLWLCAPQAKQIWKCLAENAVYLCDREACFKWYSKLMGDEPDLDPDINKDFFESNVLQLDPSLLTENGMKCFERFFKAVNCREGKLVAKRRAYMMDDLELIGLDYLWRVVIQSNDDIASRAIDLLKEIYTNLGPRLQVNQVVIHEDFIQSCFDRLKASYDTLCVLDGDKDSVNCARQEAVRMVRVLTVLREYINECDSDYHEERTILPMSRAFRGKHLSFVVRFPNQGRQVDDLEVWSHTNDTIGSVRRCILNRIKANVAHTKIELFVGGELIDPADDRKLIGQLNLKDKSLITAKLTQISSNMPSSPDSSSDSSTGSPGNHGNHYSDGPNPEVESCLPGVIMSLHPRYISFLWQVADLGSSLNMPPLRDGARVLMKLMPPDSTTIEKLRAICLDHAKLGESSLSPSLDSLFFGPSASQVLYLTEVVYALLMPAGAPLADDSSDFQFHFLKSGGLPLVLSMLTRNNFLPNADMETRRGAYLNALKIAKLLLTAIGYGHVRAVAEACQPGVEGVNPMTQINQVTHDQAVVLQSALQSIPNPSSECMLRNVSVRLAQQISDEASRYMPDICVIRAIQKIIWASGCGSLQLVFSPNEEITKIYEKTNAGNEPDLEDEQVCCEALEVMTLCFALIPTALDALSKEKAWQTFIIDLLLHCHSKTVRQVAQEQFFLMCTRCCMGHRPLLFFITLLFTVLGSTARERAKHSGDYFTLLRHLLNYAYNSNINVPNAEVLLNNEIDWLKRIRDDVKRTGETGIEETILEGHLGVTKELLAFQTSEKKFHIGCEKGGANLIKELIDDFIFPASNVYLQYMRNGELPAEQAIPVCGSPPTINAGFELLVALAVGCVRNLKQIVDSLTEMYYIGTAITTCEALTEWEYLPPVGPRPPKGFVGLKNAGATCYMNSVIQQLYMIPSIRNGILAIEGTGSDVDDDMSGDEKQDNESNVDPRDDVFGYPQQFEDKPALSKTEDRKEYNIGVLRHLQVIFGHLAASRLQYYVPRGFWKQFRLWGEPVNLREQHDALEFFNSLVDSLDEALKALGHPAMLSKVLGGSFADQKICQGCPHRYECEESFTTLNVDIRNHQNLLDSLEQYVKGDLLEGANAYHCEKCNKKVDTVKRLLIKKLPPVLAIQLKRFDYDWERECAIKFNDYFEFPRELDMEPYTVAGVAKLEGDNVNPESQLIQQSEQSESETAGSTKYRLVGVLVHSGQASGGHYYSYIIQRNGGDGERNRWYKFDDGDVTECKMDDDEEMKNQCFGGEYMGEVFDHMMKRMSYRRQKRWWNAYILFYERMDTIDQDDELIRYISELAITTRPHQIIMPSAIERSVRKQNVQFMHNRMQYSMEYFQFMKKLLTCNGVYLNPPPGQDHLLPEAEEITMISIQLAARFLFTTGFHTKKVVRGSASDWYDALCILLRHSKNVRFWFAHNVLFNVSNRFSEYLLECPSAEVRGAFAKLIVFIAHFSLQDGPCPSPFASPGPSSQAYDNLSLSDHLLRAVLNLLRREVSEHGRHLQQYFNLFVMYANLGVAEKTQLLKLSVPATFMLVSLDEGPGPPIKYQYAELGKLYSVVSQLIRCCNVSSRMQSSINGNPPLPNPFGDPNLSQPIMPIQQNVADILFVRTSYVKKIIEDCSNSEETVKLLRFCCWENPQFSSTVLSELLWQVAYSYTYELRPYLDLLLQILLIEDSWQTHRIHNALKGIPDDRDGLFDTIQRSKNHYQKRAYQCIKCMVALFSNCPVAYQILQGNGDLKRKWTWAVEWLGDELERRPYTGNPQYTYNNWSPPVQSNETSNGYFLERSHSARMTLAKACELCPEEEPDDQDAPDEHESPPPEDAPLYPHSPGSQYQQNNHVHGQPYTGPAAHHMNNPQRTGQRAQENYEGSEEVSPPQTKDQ
How it was run: as §1

[10] = target: UniProt O00487
Chain of UniProt O00487 (O00487 whole entry): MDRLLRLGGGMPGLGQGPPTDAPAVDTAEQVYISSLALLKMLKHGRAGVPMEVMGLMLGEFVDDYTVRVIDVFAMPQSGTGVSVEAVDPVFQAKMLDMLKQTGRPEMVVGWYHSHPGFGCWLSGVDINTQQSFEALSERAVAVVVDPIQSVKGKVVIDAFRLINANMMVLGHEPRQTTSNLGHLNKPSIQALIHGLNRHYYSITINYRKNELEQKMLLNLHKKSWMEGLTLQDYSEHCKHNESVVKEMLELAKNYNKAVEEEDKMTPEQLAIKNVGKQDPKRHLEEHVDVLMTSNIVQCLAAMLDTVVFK
How it was run: as §1

Measured: log2 ratio of Biotin-Ahx-Ub-VS probe labelling

COc1ccccc1C(C)NC(=O)CCl (stereo not given)
inactive: [1] -0.0523 | [2] -0.0541 | [3] -0.334 | [4] -0.321 | [5] -0.208 | [6] 0.256 | [7] -0.235 | [8] -0.576 | [9] -0.174 | [10] 0.0235
